The text below walks through data of PubChem BioAssay AID1259354 (Paczesny and Yang Labs, IUPUI and University of Michigan, 2018).

Each structure is given as a SMILES string. “And” between values parts separate entries of the source, which are not always exact repeats. Equal entries are not always repeated. Out of some 78,000 compounds screened, about 1,800 (2.3%) were called active. Inconclusive results (about 27%) are left out. The sample holds actives, similar compounds and a random draw of the others, so the mix is not that of the screen. Cut-off read from the data, not from the text of the source: active = inhibition above about 30%; inconclusive = mostly about 10% to 28%; inactive = weaker than that.

In this test the target is Interleukin-1 receptor-like 1 (Homo sapiens) (UniProt Q01638). The test can be described thus: blocks human ST2 binding to IL-33, primary screen, biochemical, AlphaLISA (AID 1259354). The note with it: AlphaLISA ST2-Fc/biotin-IL-33 interaction, 1 h; at 17 µM, hits give high values. In general terms: Bead proximity is the source of the signal in Alpha formats.
Interleukin-1 receptor-like 1 (Homo sapiens), sequence (Q01638 whole entry, looked up): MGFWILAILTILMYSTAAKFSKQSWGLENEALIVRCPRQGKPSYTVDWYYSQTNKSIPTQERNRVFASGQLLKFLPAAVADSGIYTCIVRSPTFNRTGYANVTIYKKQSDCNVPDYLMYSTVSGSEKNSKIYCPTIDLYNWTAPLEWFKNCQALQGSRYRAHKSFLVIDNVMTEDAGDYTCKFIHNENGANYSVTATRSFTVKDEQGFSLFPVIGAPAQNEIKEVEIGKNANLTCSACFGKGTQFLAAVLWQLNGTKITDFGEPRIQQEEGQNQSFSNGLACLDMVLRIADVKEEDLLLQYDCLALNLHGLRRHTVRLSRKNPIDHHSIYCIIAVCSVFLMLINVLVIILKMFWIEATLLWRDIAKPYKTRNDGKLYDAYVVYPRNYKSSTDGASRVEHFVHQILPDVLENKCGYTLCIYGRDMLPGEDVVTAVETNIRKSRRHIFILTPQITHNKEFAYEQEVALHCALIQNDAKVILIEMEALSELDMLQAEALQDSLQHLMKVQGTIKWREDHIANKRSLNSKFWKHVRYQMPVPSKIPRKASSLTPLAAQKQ
For orientation: inhibition means the change of the read-out against control, counted positive when it falls. Turning to `O=C1N=C(N2CCOCC2)S/C1=C/c1ccc(F)cc1`, the inhibition result was “inactive”.

In the case of `COc1ccc(-c2cc(C(=O)Nc3cccnc3)c3ccccc3n2)cc1`, the inhibition entry is “inactive”.

As to `O=C(NC[C@H]1O[C@@H](CO)[C@@H](O)[C@H]1N1CCc2ccccc2C1)Nc1ccccc1`, the inhibition result is “inactive”.

Consider `CC(C)c1ccc(Nc2c(-c3cccs3)nc3cnccn23)cc1`, for which the inhibition entry was “inactive”.

Turning to `COc1ccc(NS(=O)(=O)c2ccc(Cl)cc2)cc1`, the inhibition entry was “inactive”.

In the case of `CC1=NN(Cc2ccccc2)C(=O)/C1=C/c1ccc(N(C)C)cc1`, the inhibition is 44% (active).

In the case of `O=C(Nc1ccc(Cl)cc1)Nc1ccc2n(c1=O)C[C@H]1C[C@@H]2CN(C(=O)Cc2cccs2)C1`, the inhibition entry was “inactive”.

Take `CSCCNC(=O)CC1C(=O)NCCN1Cc1ccccc1` (configuration not stated): the inhibition entry is “inactive”.

In the case of `N=C1S/C(=C\c2ccc(N3CCOCC3)cc2)C(=O)N1c1ccccc1Cl`, the inhibition was 31% (active).

As to `COc1ccc(C2CC(c3ccc([N+](=O)[O-])cc3)=NN2)cc1` (configuration not stated), the inhibition was 30% (active).

As for `COC(=O)c1nc2n(n1)C(c1ccc(F)cc1)C1=C(CCCC1=O)N2` (configuration not stated), the inhibition result is “inactive”.

For the compound `Cc1cccc2nc(-c3ccco3)c(Nc3ccc(F)cc3)n12`, the inhibition entry is “inactive”.

As for `CCn1cc(S(=O)(=O)N2CCCC2c2ccccn2)c(C)n1` (configuration not stated), the inhibition entry is “inactive”.

Turning to `CC(CN1CCC(C(N)=O)CC1)c1ccccc1` (configuration not stated), the inhibition result is “inactive”.

Consider `CCOc1ccc(NS(=O)(=O)c2ccc(NC(=O)c3ccccc3Br)cc2)cc1`, for which the inhibition entry was “inactive”.

For the compound `CCCC(=O)c1c(OC)cc(O)c(CC)c1O`, the inhibition entry was “inactive”.

Turning to `O=C(CN1CCN(Cc2cccc(Cl)c2)C1=O)N1CCCC1`, the inhibition result is “inactive”.

Take `O=[N+]([O-])c1cccc(-c2noc([C@@H]3C[C@@H](O)CN3Cc3ccc(C(F)(F)F)cc3)n2)c1`: the inhibition result was “inactive”.

Consider `c1ccc(CSc2ncc(C3NCCc4[nH]cnc43)cn2)cc1` (configuration not stated), for which the inhibition entry was “inactive”.

`NC(=O)Cn1cnc2c(cnn2-c2ccc(F)cc2)c1=O`: the inhibition entry was “inactive”.

On to `O=C(Nc1nc2c(cc3c4c(cccc42)CC3)s1)c1ccc(S(=O)(=O)N2CCOCC2)cc1`, for which the inhibition entry is “inactive”.

With `COc1ccc2cc(-c3ccccc3NC(=O)CN)ccc2c1`, the inhibition entry is “inactive”.

Turning to `Cc1cccc(C(CC(=O)N2CCOCC2)c2ccccc2)c1O` (configuration not stated), the inhibition entry was “inactive”.

Turning to `O=C(Nc1ccc2c(c1)OCO2)C1CCN(S(=O)(=O)c2ccc(F)cc2)CC1`, the inhibition entry was “inactive”.

Regarding `O=C(NC1CCCCCCC1)c1cccs1`, the inhibition entry was “inactive”.

As for `CCn1c(=O)cc(O)c2ccccc21`, the inhibition was 85% (active).

Turning to `O=[N+]([O-])c1cccc(S(=O)(=O)Nc2cccnc2Cl)c1`, the inhibition entry was “inactive”.

In the case of `Cc1nn(-c2cccc(Br)c2)c(C)c1[C@@H]1C=C[C@@H](NS(=O)(=O)c2ccccc2)C1`, the inhibition entry was “inactive”.

For the compound `Cc1nn(C(=O)c2ccccc2)c(C)c1Sc1ccccc1`, the inhibition result was “inactive”.

Turning to `O=[N+]([O-])c1ccc(CN2CCN(Cc3ccccc3)CC2)s1`, the inhibition entry is “inactive”.

For the compound `Clc1cccc(CN2CCN(c3ccccn3)CC2)c1`, the inhibition result was “inactive”.

In the case of `CC(C(=O)NC1CC1)N1CCc2[nH]nc(C(c3ccccc3)c3ccccc3)c2C1` (configuration not stated), the inhibition is 97% (active).

`Cc1c(Cl)c([N+](=O)[O-])nn1CCCC(=O)Nc1cc(Cl)ccc1Cl`: the inhibition result was “inactive”.

For `Clc1ccc(OCCCCN2CCOCC2)c(Br)c1`, the inhibition result is “inactive”.

For `CCSc1ncc(CN2CC[C@@H](N(C)CCc3ccccn3)[C@H](O)C2)cn1`, the inhibition result was “inactive”.

Take `O=C(Cn1c2ccccc2c(=O)c2ccccc21)Nc1ccccc1Cl`: the inhibition entry is “inactive”.

For the compound `N#Cc1c(N2CCCCCC2)ncc2cc3ccccc3nc12`, the inhibition is 37% (active).

Turning to `Cc1cc(NCCN2CCCCCC2)n2c(nc3ccccc32)c1C#N`, the inhibition is 45% (active).

Turning to `O=S(=O)(c1ccc(Oc2ccc(Cl)cc2)cc1)c1ccc(Oc2ccc(Cl)cc2)cc1`, the inhibition result is “inactive”.

For the compound `O=c1oc2ccccc2c(O)c1C=Nc1ccc(I)cc1`, the inhibition result was “inactive”.

Take `Cc1cc(=O)[nH]c(SCC(=O)Nc2ccc(F)cc2)n1`: the inhibition result was “inactive”.

For `CCOc1ccc(NS(=O)(=O)c2ccc(Cl)cc2)cc1`, the inhibition result was “inactive”.

As to `CCCOc1ccccc1/C=C1/C(=O)N=C(N)N1C`, the inhibition entry was “inactive”.

`Clc1ccc(OCCN2CCCCCC2)cc1`: the inhibition result was “inactive”.

Turning to `CCOc1ccc(NC(=O)CSc2nc3c(c(=O)n2-c2ccccc2)SCC3)cc1`, the inhibition result was “inactive”.

Turning to `Cc1ccc(N2NC(=O)/C(=C/c3cccc([N+](=O)[O-])c3)C2=O)cc1Cl`, the inhibition result was “inactive”.

Regarding `O=C(Nc1ccc2c(c1)OCCO2)c1cc2cc3ccc(Cl)cc3nc2o1`, the inhibition is 47% (active).

For `CN(Cc1ccccc1)C(=O)CN1C(=O)/C(=C\c2cccc(Cl)c2)Sc2ccccc21`, the inhibition was 44% (active).

For `Cc1cccc(OCC(=O)Nc2cc(C(F)(F)F)ccc2Cl)c1`, the inhibition result is “inactive”.

As for `O=C1NN=C(c2ccccc2)/C1=C/c1ccc(-c2ccc(Cl)cc2)o1`, the inhibition is 49% (active).

In the case of `COc1cccc(N2CCN(Cc3cccs3)CC2)c1`, the inhibition result is “inactive”.

In the case of `CCNc1nc(NCC)n2c(SCC(=O)c3ccc(C(C)(C)C)cc3)nnc2n1`, the inhibition is 36% (active).

For the compound `CN(Cc1ccccc1)C(=O)C1(S(=O)(=O)c2ccc(Cl)cc2)CC1`, the inhibition result was “inactive”.

As to `COc1cc(OC)cc(C(=O)N2c3ccccc3Sc3ccccc32)c1`, the inhibition entry is “inactive”.

As for `CCOc1ccc(S(=O)(=O)N=C2C=C(Nc3ccc(C)cc3)C(=O)c3ccccc32)cc1`, the inhibition was 91% (active).

With `O=C(CN1C(=O)CC(c2ccccc2)=Nc2ccccc21)Nc1ccc(Cl)cc1`, the inhibition result was “inactive”.

With `Nc1ccc(Oc2ccc(Cl)cc2)cc1`, the inhibition is 37% (active).

Consider `CCOc1cc(/C=C2\C(=O)NC(=O)N(c3ccc(Br)cc3)C2=O)ccc1O`, for which the inhibition entry is “inactive”.

Take `COc1c(F)ccc(-c2nc(C(C)C)nn2-c2ccccn2)c1F`: the inhibition result is “inactive”.

As for `COc1ccc(C(=O)Nc2c3c(nn2-c2ccc(F)cc2)CS(=O)C3)c(OC)c1` (configuration not stated), the inhibition entry is “inactive”.

For `COc1cccc(N2CCN(S(=O)(=O)c3ccc4c(c3)c(=O)n(C)c(=O)n4C)CC2)c1`, the inhibition entry was “inactive”.

On to `O=C1NC(=O)/C(=C\c2ccc(-c3cccc(Cl)c3)o2)S1`, for which the inhibition entry is “inactive”.

Take `COCCO[C@H]1[C@H](NC(=O)C(C)C)c2ccccc2C12CCN(C(=O)c1cc(C(C)C)on1)CC2`: the inhibition entry was “inactive”.

On to `CCc1nc(C)ccc1OCC(=O)N1CCC2(CN(C)C(=O)O2)C1` (configuration not stated), for which the inhibition is 30% (active).

`CN1CCN(CCCNC(=O)COc2ccc3c(c2)C(=O)CC(C)(C)O3)CC1`: the inhibition entry is “inactive”.

Consider `N#CC(c1ccco1)N1CCN(C(C#N)c2ccco2)CC1` (configuration not stated), for which the inhibition entry is “inactive”.

For the compound `COc1ccc(-c2csc(=Nc3ccccc3)n2C)cc1`, the inhibition is 59% (active) and 52% (active).

For `CC(=O)Nc1ccc(S(=O)(=O)NCCNc2ccc([N+](=O)[O-])cc2Cl)cc1`, the inhibition result was “inactive”.

Turning to `COc1ccc(OC)c(S(=O)(=O)NCCC(C)C)c1`, the inhibition entry is “inactive”.

Consider `O=C(Nc1ccccc1-c1ccccc1)c1ccccc1[N+](=O)[O-]`, for which the inhibition result is “inactive”.

As to `CCOC(=O)c1sc2nc3n(c(=O)c2c1C)N=C(c1ccccc1)CS3`, the inhibition result was “inactive”.

On to `O=C1CCCc2oc3c(Cl)cc(NS(=O)(=O)c4cccc5ccccc45)cc3c21`, for which the inhibition result is “inactive”.

Turning to `O=C(Nc1ccc([N+](=O)[O-])cc1)c1ccc(Br)cc1`, the inhibition entry is “inactive”.

`COc1ccc(C2CC(c3ccc(C)cc3)Nc3ncnn32)cc1` (configuration not stated): the inhibition result was “inactive”.

For the compound `O=C(O)c1cccc(N=Cc2nc(-c3ccc(Br)cc3)oc2O)c1`, the inhibition entry is “inactive”.

For the compound `O=c1nc2cc3[nH]c4c(=O)c5ccccc5c4[nH]c3cc2n1`, the inhibition is 46% (active).

Regarding `CC1CCN(c2ccc(C(=O)O)cc2[N+](=O)[O-])CC1`, the inhibition result is “inactive”.

Regarding `Cc1ccnc(CC(C)N(C)C(=O)c2cc(CC(C)C)no2)c1` (configuration not stated), the inhibition result is “inactive”.

Regarding `O=C(Nc1nnc(-c2cccs2)o1)c1ccc(S(=O)(=O)N2CCCc3ccccc32)cc1`, the inhibition result was “inactive”.

As for `O=C(Nc1ccccc1)/C(=C/c1ccc2c(c1)OCO2)NC(=O)c1ccc(Br)o1`, the inhibition entry was “inactive”.

`COc1ccccc1C(=O)Nc1ccc2c(c1)NC(=O)CC2c1ncc[nH]1` (configuration not stated): the inhibition entry is “inactive”.

For the compound `CC(C)N(C(=O)Cn1c(Cl)nc2c1c(=O)n(C)c(=O)n2C)c1ccccc1`, the inhibition entry is “inactive”.

Consider `Cc1cc(NC(=O)C(NS(=O)(=O)c2cccs2)C(C)C)ccc1Br` (configuration not stated), for which the inhibition entry was “inactive”.

As for `CC1=C(C(N)=O)C(c2ccccc2Cl)n2ncnc2N1` (configuration not stated), the inhibition result was “inactive”.

As for `Cc1cc2c(Nc3cccc(Cl)c3C)ncnc2s1`, the inhibition result is “inactive”.

As to `CCN(CC)S(=O)(=O)c1ccc(OC)c(NC(=O)c2cc(OC)c(OC)c(OC)c2)c1`, the inhibition result is “inactive”.

For `O=C(CCCn1cnnn1)N1CCOC(c2ccc(Cl)c(Cl)c2)C1` (configuration not stated), the inhibition result is “inactive”.

As to `Cc1ccccc1-c1cc(O)c2c(c1)CN(C(=O)C1C=CCN1)CCO2` (configuration not stated), the inhibition entry is “inactive”.

Take `N#Cc1c(SCC(=O)Nc2ccccc2)ncc2cc3ccccc3nc12`: the inhibition is 32% (active).

Turning to `Fc1ccccc1CSc1nnc2c(n1)OC(c1cccnc1)Nc1ccccc1-2` (configuration not stated), the inhibition result is “inactive”.

On to `C=CCOc1ccc(C2C(C(=O)OCC(C)C)=C(C)N=C3SCCC(=O)N32)cc1` (configuration not stated), for which the inhibition result was “inactive”.

Regarding `COc1ccc2nc(NC(=O)Cc3c(C(=O)O)n(C)c4ccccc34)sc2c1`, the inhibition entry was “inactive”.

Consider `CC(C)c1ccc(NC2CCCN(C(=O)CCc3nc(-c4ccccc4)no3)C2)cc1` (configuration not stated), for which the inhibition result is “inactive”.

As for `COc1ccc(Nc2nc(Cl)nc(NCc3ccco3)n2)cc1`, the inhibition entry was “inactive”.

In the case of `CN(Cc1ccccc1)C(=O)CN(C)S(=O)(=O)c1ccc(Cl)cc1`, the inhibition entry is “inactive”.

Consider `COc1cc2c(cc1OC)[C@H]1CN3CCc4cc(OC)c(OC)cc4[C@@H]3CN1CC2`, for which the inhibition result was “inactive”.

On to `Cc1cccc(-c2nc(N3CCCC3)c3ccccc3n2)c1`, for which the inhibition result is “inactive”.

Turning to `Cc1csc(SCC(=O)N2CCC(c3cc(C(C)C)n[nH]3)CC2)n1`, the inhibition result was “inactive”.

Consider `COc1ccc(C2NC(=O)N(C)C(C)=C2[N+](=O)[O-])cc1` (configuration not stated), for which the inhibition entry was “inactive”.

For `CCOC(=O)c1c(C)[nH]c(C(=O)NC(C)c2cnn(-c3ccccc3C)c2C)c1C` (configuration not stated), the inhibition entry is “inactive”.

For the compound `O=[N+]([O-])c1cnc(N2CCN(Cc3ccccc3)CC2)c([N+](=O)[O-])c1`, the inhibition is 30% (active).

In the case of `C/C(=C/c1nsc(Nc2ccc(Cl)cc2)n1)NC1CC(C)(C)NC(C)(C)C1`, the inhibition entry is “inactive”.

Take `O=C(CN1CCOC1=O)NCc1cnn2ccccc12`: the inhibition entry was “inactive”.

Take `Cc1cc(NC(=O)c2ccccc2Cl)nc2c1c(=O)oc1ccccc12`: the inhibition entry is “inactive”.

Consider `CCc1ccc(S(=O)(=O)N=C2C=C(Nc3ccc(OC)cc3)C(=O)c3ccccc32)cc1`, for which the inhibition is 95% (active).

With `COc1ccc(N2CN=c3s/c(=C\c4ccccn4)c(=O)n3C2)cc1`, the inhibition is 32% (active).

For `CCOC(=O)CSC1=C(C#N)C(c2ccccc2)CC(=O)N1` (configuration not stated), the inhibition result is “inactive”.
